NLRP3 yeast inh = NALP3 inflammasome inhibitors in reconstituted yeast, primary screen, luminescence, uHTS; inhibition, % at 10 µM; AID 2825, 2010; 0.39% of 330,000 active; Yeast reconstituted NLRP3/ASC/caspase-1, beta-gal luminescence, 24 h;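 active = inhibition of 50% or more; inactive = inhibition below 50%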
SKKanGAS inh = S. pyogenes SKKanGAS growth inhibitors in kanamycin, primary screen, streptokinase expression inhibitor project, SKKanGAS strain, BacTiter-Glo luminescence; 6 h; inhibition, % at 7.5 µM; 1.3% of 300,000 active; AID 1662, 2009;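 active = mean replicate score, as percent of positive control median, at least 50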;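 note: strain carries kanamycin resistance gene driven by streptokinase promoter and grows in 40 µg/ml kanamycin; loss of luminescence reflects streptokinase promoter inhibition or plain growth inhibition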
tim23-1 inh = growth inhibitors of tim23-1 mutant yeast, primary screen, luminescence, uHTS. 1.3% of 330,000 active. S. cerevisiae tim23-1 growth, BacTiter-Glo luminescence, 24 h. AID 463212, 2010. inhibition, % at 20 µM;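 active = growth inhibition of the mutant yeast at or above 50%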;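 note: temperature-sensitive mutant grown at 25 °C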
TIM10 inh = growth inhibitors of isogenic TIM10 control yeast, primary screen, counter-screen for tim10-1 yeast inhibitor project, luminescence, uHTS. 1.4% of 330,000 active. inhibition, % at 10 µM. S. cerevisiae TIM10 strain growth, BacTiter-Glo luminescence, 24 h. AID 463195, 2010;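 active = inhibition of 40% or more at the single tested concentration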;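 note: wild-type TIM10 isogenic control strain grown at permissive 25 °C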
tim10-1 inh = growth inhibitors of tim10-1 mutant yeast, primary screen, luminescence, uHTS; S. cerevisiae tim10-1 ts strain growth, BacTiter-Glo, 24 h; AID 463190, 2010; inhibition, % at 20 µM; 2.2% of 330,000 active;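 active = inhibition of at least 40%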;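 note: mutant grown at 25 °C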
PfHsp90 set2 = growth inhibition of PfHsp90-expressing yeast, primary screen, antimalarial PfHsp90 inhibitor project, S. cerevisiae, BacTiter-Glo luminescence, single point, set 2; BacTiter-Glo ATP, 48 h; yeast lacking PDR1 and PDR3 efflux regulators; 0.32% of 310,000 active; inhibition, % at 9.4 µM; AID 504621, 2011;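 active = every replicate shows inhibition above about 80%, whatever the replicate mean, limit read from the data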
tim10-1 confirm = growth inhibitors of tim10-1 mutant yeast, confirmation, single concentration, luminescence, S. cerevisiae; shares compounds with tim10-1 inh; S. cerevisiae tim10-1 ts strain growth, BacTiter-Glo, 24 h; inhibition, % at 20 µM; 56% of 7,400 active;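 active = inhibition of yeast growth at or above a set limit in either of two repeat tests at 20 µM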;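 note: tim10-1 mutant grown at permissive 25 °C to find synthetic lethal compounds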
Hits are given with their value. The list is not random: actives were taken first. Their share in the collection is about 4.5%.

`Cc1ccc2c(c1)-c1c(ssc1=S)C(C)(C)N2C(=O)CSC1=NCCS1` gave NLRP3 yeast inh inactive, SKKanGAS inh inactive, tim23-1 inh inactive, TIM10 inh inactive, tim10-1 inh 43, PfHsp90 set2 inactive and tim10-1 confirm 38.
For CSc1nc(-c2ccco2)nn1C(=O)c1ccc(C)cc1 the results were NLRP3 yeast inh inactive, SKKanGAS inh inactive, tim23-1 inh inactive, TIM10 inh inactive and tim10-1 inh inactive.
For COc1ccc(NC(=O)C2CCCN(c3ncnc4onc(-c5ccc(F)cc5)c34)C2)cc1 (centres undefined) the results were NLRP3 yeast inh inactive, SKKanGAS inh inactive, tim23-1 inh inactive, TIM10 inh inactive, tim10-1 inh 42, PfHsp90 set2 inactive and tim10-1 confirm inactive.
For Cc1ccccc1N=Nc1c(C)[nH]n(C(N)=S)c1=O the results were NLRP3 yeast inh inactive, SKKanGAS inh inactive, tim23-1 inh inactive, TIM10 inh inactive, tim10-1 inh 41, PfHsp90 set2 inactive and tim10-1 confirm inactive.
Screening CCC1Cc2c(nc(N)c3c(N)nc(N4CCCCC4)c(C#N)c23)O1 (centres undefined) returned NLRP3 yeast inh inactive, SKKanGAS inh inactive, tim23-1 inh inactive, TIM10 inh inactive, tim10-1 inh inactive and PfHsp90 set2 inactive.
For O=C(c1ccc(CS(=O)Cc2ccc(Cl)cc2)o1)N1CCN(c2ccccc2F)CC1 (centres undefined) the results were NLRP3 yeast inh inactive, SKKanGAS inh inactive, tim23-1 inh inactive, TIM10 inh inactive, tim10-1 inh inactive and PfHsp90 set2 inactive.
Screening COc1ccccc1N(CC(=O)Nc1ccc(Br)cc1F)S(=O)(=O)c1cccs1 returned NLRP3 yeast inh inactive, tim23-1 inh inactive, TIM10 inh inactive and tim10-1 inh inactive.
Screening COc1c(/C=C2\SC(=Nc3ccccc3Cl)NC2=O)cccc1[N+](=O)[O-] returned NLRP3 yeast inh inactive, SKKanGAS inh inactive, tim23-1 inh inactive, TIM10 inh inactive, tim10-1 inh 43.7, PfHsp90 set2 inactive and tim10-1 confirm 45.0.
For CSc1ccc(C2N=C(c3ccccc3)NO2)cc1 (centres undefined) the results were NLRP3 yeast inh inactive, SKKanGAS inh inactive, tim23-1 inh inactive, TIM10 inh inactive, tim10-1 inh inactive and PfHsp90 set2 inactive.
For CCCc1ncc(CN2CCCCC2C(=O)Nc2ccc(Oc3ccccc3)nc2)cn1 (centres undefined) the results were NLRP3 yeast inh inactive, SKKanGAS inh inactive, tim23-1 inh inactive, TIM10 inh inactive, tim10-1 inh inactive and PfHsp90 set2 inactive.
Screening CCOC(=O)N1CCN(C(=O)c2nn(C)c3c2CSc2ccccc2-3)CC1 returned NLRP3 yeast inh inactive, SKKanGAS inh inactive, tim23-1 inh inactive, TIM10 inh inactive, tim10-1 inh inactive and PfHsp90 set2 inactive.
`COc1ccc(-c2cn(-c3ccc(OC)cc3)c3[n+]2-c2ccccc2CC3)cc1` gave NLRP3 yeast inh inactive, SKKanGAS inh inactive, tim23-1 inh inactive, TIM10 inh inactive, tim10-1 inh 53, PfHsp90 set2 inactive and tim10-1 confirm 40.
Cc1ccc(S(=O)(=O)N(C(=O)c2ccncc2)c2ccc(OC(=O)c3ccncc3)c3ccccc23)c(C)c1 was read as NLRP3 yeast inh inactive, SKKanGAS inh inactive, tim23-1 inh inactive, TIM10 inh inactive, tim10-1 inh 48, PfHsp90 set2 inactive and tim10-1 confirm 32.
For Cc1ccc(S(=O)(=O)CCC(=O)Nc2nc(-c3ccccn3)cs2)cc1 the results were NLRP3 yeast inh inactive, tim23-1 inh inactive, TIM10 inh inactive, tim10-1 inh inactive and PfHsp90 set2 inactive.
`CCOCc1c(C(=O)OCC(=O)Nc2ccccc2C(N)=O)oc2ccccc12` gave NLRP3 yeast inh inactive, tim23-1 inh inactive, TIM10 inh inactive, tim10-1 inh inactive and PfHsp90 set2 inactive.
Cc1cc(NC(=O)CCC(=O)N(CC(C)C)C(C(=O)NC(C)(C)C)c2ccccc2Cl)no1 (centres undefined) was read as NLRP3 yeast inh inactive, SKKanGAS inh inactive, tim23-1 inh inactive, TIM10 inh inactive, tim10-1 inh inactive and PfHsp90 set2 inactive.
For O=[N+]([O-])c1ccc(Sc2cccc3cccnc23)c([N+](=O)[O-])c1 the results were NLRP3 yeast inh inactive, tim23-1 inh inactive, TIM10 inh inactive, tim10-1 inh 56, PfHsp90 set2 inactive and tim10-1 confirm 57.
CN(CC1COc2ccccc2O1)C(=S)Nc1ccccc1 (centres undefined) was read as NLRP3 yeast inh inactive, SKKanGAS inh inactive, tim23-1 inh inactive, TIM10 inh inactive, tim10-1 inh 42, PfHsp90 set2 inactive and tim10-1 confirm inactive.
O=C(CN1CCN(S(=O)(=O)c2ccc(F)cc2)CC1)Nc1ccc2c(c1)OCCO2 was read as NLRP3 yeast inh inactive, SKKanGAS inh inactive, tim23-1 inh inactive, TIM10 inh inactive, tim10-1 inh inactive and PfHsp90 set2 inactive.
`O=S1(=O)CCOCCN1Cc1ccc(Cl)cc1Cl` gave NLRP3 yeast inh inactive, SKKanGAS inh inactive, tim23-1 inh inactive, TIM10 inh inactive and tim10-1 inh inactive.
For O=C(NC(=S)NNC(=O)c1ccco1)c1ccc(Br)cc1 the results were NLRP3 yeast inh inactive, SKKanGAS inh 55, tim23-1 inh inactive, TIM10 inh inactive, tim10-1 inh 41, PfHsp90 set2 inactive and tim10-1 confirm inactive.
Cc1ccc(C)c(NS(=O)(=O)c2ccc(-c3coc(C)n3)cc2)c1 was read as NLRP3 yeast inh inactive, SKKanGAS inh inactive, tim23-1 inh inactive, TIM10 inh inactive, tim10-1 inh 41, PfHsp90 set2 inactive and tim10-1 confirm inactive.
O=C(CN1CCOCC1)N/N=C/c1ccco1 was read as NLRP3 yeast inh inactive, SKKanGAS inh inactive, tim23-1 inh inactive, TIM10 inh inactive, tim10-1 inh inactive and PfHsp90 set2 inactive.
`Cc1ccc(C(=O)N2CCN(S(=O)(=O)c3ccc(Br)cc3)CC2)o1` gave NLRP3 yeast inh inactive, SKKanGAS inh inactive, tim23-1 inh inactive, TIM10 inh inactive, tim10-1 inh inactive and PfHsp90 set2 inactive.
O=C(CNc1cccc2ccccc12)N/N=C/c1cccc(Oc2ccccc2)c1 was read as NLRP3 yeast inh inactive, SKKanGAS inh inactive, tim23-1 inh inactive, TIM10 inh inactive, tim10-1 inh 42, PfHsp90 set2 inactive and tim10-1 confirm inactive.
`COCCN1Cc2cccc(C(=O)NCCCN3CCCC3=O)c2C1=O` gave NLRP3 yeast inh inactive, SKKanGAS inh inactive, tim23-1 inh inactive, TIM10 inh inactive, tim10-1 inh inactive and PfHsp90 set2 inactive.
For COc1cccc(N(C(=O)c2nc3nccc(C)n3n2)c2nc3ccccc3s2)c1 the results were NLRP3 yeast inh inactive, SKKanGAS inh inactive, tim23-1 inh inactive, TIM10 inh inactive, tim10-1 inh 48, PfHsp90 set2 inactive and tim10-1 confirm inactive.
